Potency and viability data for 19 compounds are collected here from PubChem BioAssay (NCATS).

Each structure is given as a SMILES string. Values joined by “and” are separate entries in the source; they are usually repeats but may differ in a detail not shown here. Identical values can stand only once. Results filed as inconclusive are left out. Values without a mark were called inactive. Active and inactive are the calls of the source. Unless noted, the call rests on the fitted dose curve; in most records, active means well fitted curve in the direction sought with a large enough effect; inconclusive means small, poorly fitted or top-dose-only effect, or another doubt; inactive means no such curve, though single readings can be large; an effect the other way counts as inactive or inconclusive.

Experiment [1] deals with Cellular tumor antigen p53 (Homo sapiens) (UniProt P04637). Kind of experiment: Primary qHTS for small molecule compounds that upregulate eGFP-tagged delta133p53alpha (in C-terminal) cells. (AID 2060324). Further: potency means the concentration at half of the fitted maximal effect. Particulars: NCI-H358 delta133p53alpha-eGFP (C-terminal tag), GFP fluorescence imaging, 24 h; series mostly up to 57.5 µM. In outline:
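Read-out: gated-cell GFP peak intensity (laser scanning cytometer), plate-normalized with DMSO as 0% activity, after 24 h compound exposure at 37C. Cells were C-terminal eGFP-tagged delta133p53alpha NCI-H358, doxycycline-induced (100 ng/ml, 24 h) before plating.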
For orientation: qHTS replaces the single test concentration by a dilution series.

Experiment [2] deals with Aldehyde dehydrogenase, mitochondrial (Homo sapiens) (UniProt P05091). Kind of experiment: qHTS for Inhibitors of the Aldehyde Dehydrogenase Family (ALDH2) Validation screens (AID 2061302; active means well fitted inhibition curve with a large enough effect; title and protocol of this record describe different tests; further: potency means the concentration at half of the fitted maximal effect). Particulars: ALDH inhibition qHTS; series mostly up to 42.6 µM.
Experiment [3] has as its target Retinaldehyde dehydrogenase 3 (Homo sapiens) (UniProt P47895). Put plainly: qHTS for Inhibitors of the Aldehyde Dehydrogenase Family (ALDH1A3) Validation screen (AID 2061312). Further: on the % scale 0 is the no-effect control and ±100 the full control effect; nearly all actives have a fitted effect of over 45% in size. Particulars: ALDH1A3 enzyme inhibition qHTS validation, fluorescence; series mostly up to 84.7 µM.
Experiment [4] concerns the target Aldehyde dehydrogenase, mitochondrial (Homo sapiens) (UniProt P05091). Put plainly: qHTS for Inhibitors of the Aldehyde Dehydrogenase Family (ALDH2) Confirmatory screens (AID 2061303; active means well fitted inhibition curve with a large enough effect; title and protocol of this record describe different tests; further: potency means the concentration at half of the fitted maximal effect; nearly all actives have a fitted effect of over 45% in size). The conditions noted are these: ALDH inhibition qHTS; series mostly up to 45.4 µM.
Experiment [5] addresses Retinaldehyde dehydrogenase 3 (Homo sapiens) (UniProt P47895). Kind of experiment: qHTS for Inhibitors of the Aldehyde Dehydrogenase Family (ALDH1A3) Confirmatory screens (AID 2061311). Further: potency means the concentration at half of the fitted maximal effect; nearly all actives have a fitted effect of over 60% in size. Particulars: ALDH inhibition qHTS; series mostly up to 46 µM.
Experiment [6] concerns the target Aldehyde dehydrogenase 1A1 (Homo sapiens) (UniProt P00352). Kind of experiment: qHTS for Inhibitors of the Aldehyde Dehydrogenase Family (ALDH1A1) Confirmatory screens (AID 2061316). Further: potency means the concentration at half of the fitted maximal effect; nearly all actives have a fitted effect of over 65% in size. Particulars: ALDH inhibition qHTS; series mostly up to 47.3 µM.
Experiment [7] deals with Aldehyde dehydrogenase, mitochondrial (Homo sapiens) (UniProt P05091). Kind of experiment: qHTS for Inhibitors of the Aldehyde Dehydrogenase Family (ALDH2) Primary screen (AID 2061308).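 Further: plate controls were vehicle for no effect and reference inhibitor for full effect; nearly all actives have a fitted effect of over 55% in size.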 Particulars: ALDH2 enzyme inhibition qHTS, 1536-well; series mostly up to 56 µM.
Experiment [8] deals with Retinaldehyde dehydrogenase 3 (Homo sapiens) (UniProt P47895). Kind of experiment: qHTS for Inhibitors of the Aldehyde Dehydrogenase Family (ALDH1A3) Primary screen (AID 2061315).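 Further: plate controls were DMSO vehicle for no effect and reference inhibitor for full effect.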 The conditions noted are these: ALDH inhibition qHTS; series mostly up to 56 µM.
The nature of experiment [9]: BET inhibitor-based combinations targeting novel dependencies in MECOM-rearranged (r) AML: SET-2 cell line (AID 2202231).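 Further: plate controls were DMSO treated cells for no effect and wells without cells for full effect; nearly all actives have a fitted effect of over 35% in size.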 The conditions noted are these: SET-2 AML cells viability, CellTiter-Glo luminescence, 48 h; viability: hits give low values, concentration not given here. The essentials: (§1)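 AML cell lines seeded at 500 cells/well, treated with 11-point dose curves for 48 h. Viability by CellTiter-Glo luminescence, normalised to DMSO and empty wells; activity expressed as AUC and per-cell-line Z-transformed AUC.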
(Cellular ATP, detected with luciferase, serves as a proxy for viable cell number.)

Experiment [10] in a line: BET inhibitor-based combinations targeting novel dependencies in MECOM-rearranged (r) AML: MV-4-11 cell line (AID 2202233).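 Further: plate controls were DMSO for no effect and blank wells for full effect; nearly all actives have a fitted effect of over 45% in size.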 Particulars: MV-4-11 AML viability, CellTiter-Glo luminescence, 48 h; series mostly up to 46 µM. The essentials:
(§2)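 Cells at 500/well were exposed for 48 hr to MIPE v5.0 drugs as 11-point dose curves. Viability was read by CellTiter-Glo luminescence and normalized to DMSO and empty-well controls. Activity was expressed as AUC and per-cell-line Z-AUC.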

A short description of experiment [11]: BET inhibitor-based combinations targeting novel dependencies in MECOM-rearranged (r) AML: HNT-34 cell line (AID 2202234).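 Further: plate controls were vehicle wells for no effect and cell-free wells for full effect; nearly all actives have a fitted effect of over 35% in size.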 The conditions noted are these: HNT-34 AML viability, CellTiter-Glo luminescence, 48 h; series mostly up to 46 µM. In outline:
as §2

The nature of experiment [12]: BET inhibitor-based combinations targeting novel dependencies in MECOM-rearranged (r) AML: UCSD-AML1 cell line (AID 2202235).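 Further: plate controls were DMSO vehicle wells for no effect and blank wells for full effect; nearly all actives have a fitted effect of over 40% in size.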 Particulars: UCSD-AML1 AML cells viability, CellTiter-Glo, 48 h; series mostly up to 46 µM. In outline:
as §2

Experiment [13] can be described thus: BET inhibitor-based combinations targeting novel dependencies in MECOM-rearranged (r) AML: AML-191 cell line (AID 2202236;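 further: plate controls were vehicle wells for no effect and wells without cells for full effect; nearly all actives have a fitted effect of over 35% in size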). The conditions noted are these: AML-191 viability, CellTiter-Glo luminescence, 48 h; series mostly up to 46 µM. In outline: as §1
Experiment [14] is described as follows: BET inhibitor-based combinations targeting novel dependencies in MECOM-rearranged (r) AML: AML-194 cell line (AID 2202237;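 further: plate controls were vehicle wells for no effect and wells without cells for full effect; nearly all actives have a fitted effect of over 40% in size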). The conditions noted are these: AML-194 (MECOM-r AML) viability, CellTiter-Glo, 48 h; series mostly up to 46 µM. In outline: as §1
The nature of experiment [15]: BET inhibitor-based combinations targeting novel dependencies in MECOM-rearranged (r) AML: OCI-AML3 cell line (AID 2202232).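 Further: plate controls were DMSO vehicle wells for no effect and wells without cells for full effect; nearly all actives have a fitted effect of over 35% in size.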 Particulars: CellTiter-Glo luminescence, 48 h; Potency: OCI-AML3 viability; series mostly up to 46 µM. The essentials: as §1

Cellular tumor antigen p53 (Homo sapiens), sequence (P04637 whole entry, looked up): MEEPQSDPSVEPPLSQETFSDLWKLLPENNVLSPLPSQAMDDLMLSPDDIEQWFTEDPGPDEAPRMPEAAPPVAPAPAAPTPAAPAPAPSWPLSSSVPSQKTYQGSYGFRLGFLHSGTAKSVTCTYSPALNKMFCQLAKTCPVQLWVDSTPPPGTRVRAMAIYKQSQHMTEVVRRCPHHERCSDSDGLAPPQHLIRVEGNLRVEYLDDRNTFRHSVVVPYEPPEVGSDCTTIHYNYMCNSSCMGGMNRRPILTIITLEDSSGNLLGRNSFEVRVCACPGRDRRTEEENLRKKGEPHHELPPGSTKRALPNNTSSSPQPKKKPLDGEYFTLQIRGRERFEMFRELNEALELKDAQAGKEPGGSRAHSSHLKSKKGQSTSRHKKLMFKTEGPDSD

Consider `CNC1(C)C2CCC(C2)C1(C)C` (centres undefined), for which the Potency entry in experiment [1], in [2] and in [3] was “inactive” each time.

On to `CC(=O)c1ccc2c(c1)N(CCCN(C)C)c1ccccc1S2`, for which the Potency entry in experiment [1], in experiment [2] and in experiment [3] was “inactive” in each case.

Consider `CC(=O)/C(C)=N/O`, for which the Potency entry in experiment [1], in experiment [2] and in experiment [3] was “inactive” in each case.

With `CCN1CCC[C@H]1CNC(=O)c1c(O)c(Cl)cc(Cl)c1OC`, the Potency result in experiment [1], in [2] and in [3] was “inactive” in each case.

With `CN(C(=O)CCCOc1ccc2[nH]c(=O)ccc2c1)C1CCCCC1`, the Potency result in experiment [1], in experiment [2] and in experiment [3] was “inactive” throughout.

For the compound `COc1ccccc1N1CCN(CCCCN2C(=O)c3ccccc3C2=O)CC1`, the Potency entry in [1], in experiment [2] and in experiment [3] was “inactive” each time.

As to `CCCCCC(O)CCCC(=O)O` (centres undefined), the Potency result in experiment [1], in experiment [2] and in experiment [3] was “inactive” throughout.

`O=C1NCc2c1c1c3ccccc3[nH]c1c1[nH]c3ccccc3c21`: the Potency in experiment [1] is 30100 nM (active). Moreover, the Potency result in experiment [2] and in [3] was “inactive” each time.

Regarding `C[C@@H](NCCc1ccc(O)cc1)[C@@H](O)c1ccc(O)cc1`, the Potency result in experiment [1], in experiment [2] and in [3] was “inactive” in each case.

With `Cc1ccccc1/C=C/C1=NCCN1`, the Potency result in experiment [1], in experiment [2] and in experiment [3] was “inactive” in each case.

With `O=Nc1ccc2oc(=O)ccc2c1`, the Potency entry in experiment [1] was “inactive”. The Potency in experiment [2] was 1.12 µM (active); in experiment [4], 1270 nM (active); in experiment [5], 283 nM (active); in experiment [6], 283 nM (active).

On to `CC(C)(C)c1ccc(S(=O)(=O)/C=C/C#N)cc1`, for which the Potency is 26900 nM (active) in [1]; 1.26 µM (active) and 708 nM (active) in experiment [2].

`Cc1cc(C(C)(C)C)c(O)c(C)c1CC1=NCCN1`: the Potency entry in [1], in experiment [2], in experiment [7], in [3], in experiment [8] and in experiment [10] was “inactive” throughout. Besides, the Potency entry in [11], in experiment [12], in experiment [13] and in experiment [14] was “inactive” throughout. Also, the viability in [9] is 118%.

For the compound `CC(=O)[C@H]1CCC2C3CC=C4C[C@@H](OS(=O)(=O)O)CC[C@]4(C)C3CC[C@@]21C` (some centres undefined), the Potency result in experiment [1], in experiment [2] and in experiment [3] was “inactive” throughout.

Turning to `O=C1OC(=O)C2C3CCC(O3)C12` (centres undefined), the Potency entry in experiment [1], in experiment [2] and in experiment [3] was “inactive” in each case.

In the case of `Cc1cc2c(cc1Cl)N(C(=O)Nc1ccnc3ccccc13)CC2`, the Potency entry in [1] and in [2] was “inactive” throughout.

As for `CC[N+](CC)(CC)CC(=O)Nc1c(C)cccc1C`, the Potency result in experiment [1], in experiment [2] and in experiment [3] was “inactive” in each case.

`C=CCc1cccc(C=NNC(=O)CN2CCN(Cc3ccccc3)CC2)c1O`: the Potency result in experiment [1], in experiment [2] and in experiment [3] was “inactive” each time.

`c1cnc2cc3c(cc2n1)C1CNCC3C1`: the Potency result in [1], in [2], in [7], in experiment [3], in experiment [8] and in experiment [15] was “inactive” in each case. Also, the Potency result in experiment [10], in experiment [11], in experiment [12], in [13] and in experiment [14] was “inactive” each time. Further, the viability in experiment [9] was 106%.

As a reminder, the viability is a read-out of living cells in per cent, often relative to untreated cells.
